The results in this text go back to PubChem BioAssay (NCI).

About 83,000 compounds went through this panel and 20% of them were active in at least one assay; those are over-represented in the sample as a whole.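 Note: values are percent growth. 100 is the growth of untreated cells, values between 100 and 0 indicate rising inhibition; between -100 and 0 indicates cell death.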 Values without a mark were called inactive. Active and inactive are the calls of the source. Rule for the calls: active = growth percent below 10; inactive = the rest.

Holding throughout (test): NCI-60 one-dose screen, 48 h (100 = growth as untreated, 0 = no growth, -100 = all killed)
Common to all, as to conditions: 10 µM unless noted

For test [1], the system named is NCI-H23 lung.
Test [2] relates to NCI-H226 lung.
In test [3] the test system is NCI-H322M lung.
For test [4], the system named is HOP-62 NSCLC.
In test [5] the test system is NCI-H460 lung.
Test [6] concerns HOP-92 NSCLC.
Test [7] has as its system NCI-H522 lung.
Test [8] relates to A549/ATCC NSCLC.
Test [9] concerns 786-0 renal.
The subject of test [10] is COLO 205 colon.
Test [11] concerns DU-145 prostate.
For test [12], the system named is K-562 leukemia.
The test system of test [13] is MALME-3M melanoma.
Test [14] concerns MDA-MB-231 breast.
Test [15] concerns RXF 393 renal.
For test [16], the system named is SF-268 CNS.
For test [17], the system named is SF-295 CNS.
The subject of test [18] is SF-539 CNS.
The subject of test [19] is UACC-257 melanoma.
Test [20] has as its system M14 melanoma.

Consider `COc1ccccc1NC(=O)c1ccc(/C=C/C(=O)c2nccn2C)cc1`, for which the growth in test [1] was -35.7% (active); in [2], 24.6%; in test [3], -93.4% (active); in test [4] it was -49.5% (active); in test [5], -43.5% (active); in test [6], -24.3% (active). In addition, the growth in [7] was -44.8% (active); in test [8], -0.305% (active); in test [9] it was -48.4% (active); in test [10], -53.1% (active); in test [11], -88.2% (active); in test [12], 2.11% (active). In addition, the growth is -19.9% (active) in test [13]; -27% (active) in test [14]; -71.1% (active) in test [15]; -61.3% (active) in test [16]; -87.8% (active) in test [17]; -90.6% (active) in [18]. Also, the growth is -2.34% (active) in test [19] and -61.2% (active) in test [20].

In the case of `CC(=O)Nc1c(Cl)cc(Cl)c2c1Cc1cc([N+](=O)[O-])ccc1-2`, the growth was 94.6% in [1]; 113% in test [2]; 99% in [3]; 90.5% in test [4]; 86.6% in [5]; 100% in [6]. For the same compound, the growth in test [7] is 91.9%; in test [8], 82.4%; in test [9], 75.7%; in test [10] it was 93.4%; in [11] it was 104%; in test [12], 90.2%. Further, the growth in [13] is 107%; in [14], 83.6%; in test [15], 85.3%; in [16], 95.5%; in [17], 113%; in test [18] it was 61.1%. Moreover, the figures for the growth in [19] and in [20] were 107% and 100%, respectively.

With `Cc1ccc2nc(Cl)c(Cn3nnnc3SCc3ccccc3)cc2c1`, the growth was 91.8% in test [1]; 79.6% in test [2]; 105% in test [3]; 86% in [4]; 98.4% in [5]; 70.6% in test [6]. In addition, the growth in test [7] was 77.5%; in test [8], 92.5%; in test [9] it was 95%; in test [10] it was 110%; in test [11], 101%; in test [12] it was 87.9%. In addition, the growth is 114% in test [13]; 88.2% in [14]; 99.9% in test [15]; 93.9% in test [16]; 88.1% in [17]; 94.4% in [18]. Also, the growth in test [19] was 105%; in [20], 89.3%.

With `O=C1/C(=C/c2ccccc2[N+](=O)[O-])COc2ccc(O)cc21`, the growth in test [1] is 18.8%; in test [2] it was 66.4%; in test [3] it was 60.9%; in [4], 29.1%; in [5], 29%; in test [6] it was 40%. Further, the growth was -40.8% (active) in test [7]; 54.1% in [8]; -41.3% (active) in [9]; -32.6% (active) in test [10]; 18.1% in test [11]; 14.8% in test [12]. Also, the growth was -56.9% (active) in test [13]; -16.2% (active) in test [14]; -9.95% (active) in test [15]; 58.8% in test [16]; 81.1% in test [17]; -49.9% (active) in test [18]. Moreover, the growth in test [19] was 0.865% (active); in test [20], -10.9% (active).

As for `N#Cc1c(-c2ccccc2)cc(-c2ccccc2)n(CCCC(=O)NO)c1=O`, the growth in test [1] was 31.2%; in [2], 13%; in [3], 35.3%; in test [4] it was 22.2%; in test [5] it was 8.19% (active); in [6], 30.4%. Besides, the growth in test [7] was 21.8%; in test [8], 22.8%; in [9] it was 17.7%; in [10] it was 18.3%; in [11], 26.1%; in test [12], 7.36% (active). The growth in [13] was 11.1%; in test [14], 35.1%; in [15], -1.83% (active); in test [16] it was 37.3%; in test [17], 13.8%; in test [18] it was 20.6%. The growth in [19] is 37.6%; in test [20], 18.6%.

Consider `CC(C)CCC[C@@H](C)C1CCC2C3CCC4=C/C(=N/OCCN(C)C)CC[C@]4(C)C3CC[C@@]21C` (stereo not given in full), for which the growth in [1] is 84.7%; in test [2], 95.8%; in test [3] it was 79.9%; in test [4], 80.5%; in test [5], 98.5%; in [6], 50%. The growth in test [7] is 66.3%; in test [8] it was 77.7%; in test [9] it was 76%; in test [10], 98%; in [11], 91.7%; in test [12] it was 73.6%. In addition, the growth is 91.2% in test [13]; 89.4% in test [14]; 91.6% in [15]; 65.9% in test [16]; 68.4% in test [17]; 93.2% in test [18]. The growth was 97.5% in test [19] and 93.3% in test [20].

On to `O=C(CBr)CN1C(=O)c2ccccc2C1=O`, for which the growth was 95.1% in [1]; 98.7% in [2]; 101% in test [3]; 97.9% in test [4]; 108% in test [5]; -10.6% (active) in [6]. Moreover, the growth was 101% in [7]; 103% in [8]; 101% in test [9]; 101% in test [10]; 104% in test [11]; 89.7% in test [12]. For the same compound, the growth in test [13] is 100%; in test [14], 107%; in test [15], 120%; in test [16], 99.1%; in [17], 101%; in test [18] it was 96.2%. In addition, the growth in test [19] was 101%; in test [20], 104%.

For the compound `COc1ccc(C2CC(c3ccc(Nc4nc(Nc5ccc(F)cc5)nc(Nc5ccc(F)cc5)n4)cc3)=NN2C(C)=O)cc1` (stereo not given), the growth in test [1] was 75.7%; in test [2] it was 106%; in test [3], 87.5%; in [4], 96.7%; in test [5], 101%; in test [6] it was -13.6% (active). Also, the growth in [7] was 83.1%; in test [8] it was 82.5%; in [9], 82%; in test [10], 111%; in test [11], 115%; in [12] it was 83.1%. For the same compound, the growth is 78.1% in test [13]; 122% in test [14]; 94.4% in test [15]; 103% in test [16]; 81.2% in [17]; 92.1% in test [18]. Also, the growth in test [19] was 111%; in test [20] it was 100%.
